Data from PubChem BioAssay (EPA / NIEHS).
Values joined by “and” are separate entries in the source; they are usually repeats but may differ in a detail not shown here. Equal entries are not always repeated. Results filed as inconclusive are left out. Some compounds were tested as several samples or in several runs, with calls that do not always agree. Active and inactive are the calls of the source. How the source made its calls, unless noted: active means hit-call score of the fitted dose curve at least 0.9, where 1 is the maximum; inactive means score below 0.9.

What was measured:
[1] = CCTE_Harrill_HTTr_Viability_MCF7: CCTE's 6-hour Cell Viability Assessment for the High-Throughput Transcriptomics (HTTr) Platform, in MCF-7 cells cultured in DMEM + 10% fetal bovine serum, Harrill Lab (AID 2284010)
Procedure, shortened: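 Read-out is propidium iodide gain of signal by high-content imaging, reflecting membrane integrity loss. Measurements are taken 6 h after dosing, eight concentrations per chemical, with DMSO serving as baseline for bidirectional curve fitting.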

[2] = CCTE_Harrill_HTTr_Apoptosis_MCF7: CCTE's 6-hour Apoptosis Assessment for the High-Throughput Transcriptomics (HTTr) Platform, in MCF-7 cells cultured in DMEM + 10% fetal bovine serum, Harrill Lab (AID 2284011)
Procedure, shortened: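 Cells are dosed with test chemicals at eight concentrations and imaged 6 hours later for caspase-3/7 activity using a green fluorogenic detection reagent. Activity is fitted in both directions against DMSO controls.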

[3] = CCTE_Shafer_MEA_acute_spike_number: CCTE's Neural Acute Assay for Total Number of Spikes, Shafer Lab (AID 2284008);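 on AC50: curve fitted for decrease in spike count so AC50 reflects inhibitors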
Procedure, shortened: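 Cortical neurons from rat, matured to DIV 13 or 15 on microelectrode arrays, are recorded at 37 C before and during 40-min exposure to 0.03-40 uM compound. Wells need >/= 10 active electrodes.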

[4] = CCTE_Shafer_MEA_acute_firing_rate_mean: CCTE's Neural Acute Assay for Mean Firing Rate, Shafer Lab (AID 2284009);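 further: analyzed for loss of signal so actives lower firing rate relative to DMSO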
Procedure, shortened: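 Primary rat cortical neurons on 16-electrode MEA wells were exposed on DIV 13 or 15 to compound (0.03-40 uM). Spike counts per recording time, averaged over electrodes, were compared between 40-min baseline and 40-min post-exposure recordings as percent change.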

[5] = CCTE_Shafer_MEA_acute_burst_number: CCTE's Neural Acute Assay for Single-Electrode Bursts, Shafer Lab (AID 2284013)
Procedure, shortened: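 Primary rat cortical neurons on 16-electrode MEA wells, DIV 13 or 15, exposed to compound (0.03-40 uM; ≥3 wells); 40-min recordings at 37 C before and after treatment. Burst count expressed as percent change from baseline, DMSO as negative control.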

[6] = CCTE_Shafer_MEA_acute_burst_duration_mean: CCTE's Neural Acute Assay for Mean Burst Duration, Shafer Lab (AID 2284014);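 further: hits are decreases in mean burst duration relative to DMSO controls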
Procedure, shortened: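 Mean burst duration was compared between a 40 min baseline and a 40 min recording in the presence of compound (0.03-40 uM, 37 C), giving percent change per well. Cultures were rat cortical neurons at DIV 13 or 15; wells needed ≥10 active electrodes.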

[7] = CCTE_Shafer_MEA_acute_interburst_interval_mean: CCTE's Neural Acute Assay for Mean Interburst Interval, Shafer Lab (AID 2284016);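 further: percent change of mean interburst interval versus each well's own pre-dose baseline; curves fitted for decrease in interburst interval relative to DMSO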
Procedure, shortened: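 MEA recording of spontaneous network bursting in primary rat cortical cultures; mean interburst interval was compared before and after a 40-min compound exposure (0.03-40 uM) and expressed as percent change, relative to DMSO.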

[8] = CCTE_Shafer_MEA_acute_burst_percentage_std: CCTE's Neural Acute Assay for Standard Deviation of Burst Percentage, Shafer Lab (AID 2284018);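 further: fitted in the negative direction so actives lower burst percentage SD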
Procedure, shortened: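 Value is percent change from baseline in the across-electrode SD of spikes-in-bursts percentage, wells with >/= 10 active electrodes. Acute 40-min exposure to 0.03-40 uM on DIV 13 or 15 rat cortical cultures, recorded at 37 C after 40-min baseline.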

[9] = CCTE_Shafer_MEA_acute_per_network_burst_spike_number_mean: CCTE's Neural Acute Assay for Average Number of Spikes in a Network Burst, Shafer Lab (AID 2284019);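 on AC50: curve fitted for loss of signal so actives reduce spikes per network burst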
Procedure, shortened: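 Percent change from baseline in mean spikes per network burst, spikes detected at 8x rms noise. Each compound at 0.03-40 uM in at least three wells of rat cortical cultures, recorded 40 min before and 40 min during exposure.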

[10] = CCTE_Shafer_MEA_acute_per_network_burst_spike_number_std: CCTE's Neural Acute Assay for Standard Deviation of Number of Spikes in a Network Burst, Shafer Lab (AID 2284020);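 further: fitted for decrease in spike-number SD versus DMSO so actives lower it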
Procedure, shortened: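 Endpoint: percent change from 40 min baseline in standard deviation of spikes per network burst, after 40 min compound exposure (0.03-40 uM, 37 C). Cortical rat neurons on MEA at DIV 13 or 15; spikes detected at 8x rms noise, 300-5000 Hz band-pass.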

[11] = CCTE_Shafer_MEA_acute_per_network_burst_electrodes_number_mean: CCTE's Neural Acute Assay for Mean Number of Electrodes in a Network Burst, Shafer Lab (AID 2284021);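 further: curves fitted for decreases only so hits reduce electrodes per burst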
Procedure, shortened: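 Cultures of rat cortex neurons were exposed on DIV 13 or 15 to compounds at 0.03-40 uM in at least three wells each. Activity over 40 min before and 40 min after exposure at 37 C gave the percent change in electrodes per network burst.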

[12] = CCTE_Shafer_MEA_acute_network_burst_percentage: CCTE's Neural Acute Assay for Percentage of Network Bursts, Shafer Lab (AID 2284022);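 further: curves fitted for loss so actives lower network burst percentage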
Procedure, shortened: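 Cortical neurons from rat were grown over microelectrode arrays and used on day 13 or 15 in vitro. Wells with at least 10 active electrodes received test chemical at 0.03-40 uM. Activity during 40 min of exposure was compared with the preceding 40-min baseline.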

[13] = CCTE_Shafer_MEA_acute_cross_correlation_area: CCTE's Neural Acute Assay for Area of Cross Correlation, Shafer Lab (AID 2284024);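 further: rat primary cortical neuron networks on 48-well MEA at DIV 13 or 15 with 40 min exposure; area under pooled inter-electrode spike cross-correlation near zero lag as percent change from own baseline; curves fitted for loss of cross-correlation area so actives lower synchrony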
Procedure, shortened: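 Acute exposure of mature rat cortical networks (day 13 or 15 post-plating) to 0.03-40 uM compound. Spontaneous spiking on MEA, 40 min pre- and post-dose at 37 C.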

[14] = CCTE_Shafer_MEA_acute_cross_correlation_HWHM: CCTE's Neural Acute Assay for Cross Correlation at Half Width at Half Maximum, Shafer Lab (AID 2284026);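 further: percent change per well from pre-dose baseline in spike cross-correlogram half width; hits are a decrease in cross-correlogram half width relative to DMSO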
Procedure, shortened: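 Primary cortex (rat), MEA, DIV 13/15; compound 0.03-40 uM; 40 min pre + 40 min post at 37 C; spike threshold 8x rms; wells need ≥10 active electrodes; endpoint = % change in cross-correlogram HWHM vs baseline, DMSO negative control.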

[15] = CCTE_Simmons_MITO_max_resp_rate: CCTE's HepG2 Seahorse XF Respirometric Screening Assay at Maximal Respiratory State [uncoupled], Simmons Lab (AID 2284002); details: actives raise or lower the signal
Procedure, shortened: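 Maximal respiration in HepG2 cells is recorded as OCR by Seahorse XF following FCCP injection. Compounds span 125 nM–100 uM final; activity is called in either direction against DMSO.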

[16] = CCTE_Simmons_MITO_inhib_resp_rate: CCTE's HepG2 Seahorse XF Respirometric Screening Assay at Inhibited Respiratory State [full ETC block], Simmons Lab (AID 2284006); details: actives raise or lower the signal
Procedure, shortened: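 Seahorse respirometry, HepG2, 72 min total, 6-min mix/measure cycles. Cpd 125 nM–100 uM final ×7, n=3 biological. Sequential FCCP, rotenone/antimycin A; inhibited-respiration OCR, bidirectional fit vs DMSO.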

[17] = CCTE_Simmons_MITO_viability: CellTiter-Glo Viability Assessment for CCTE's HepG2 Seahorse XF Respirometric Screening Assay [post-hoc], Simmons Lab (AID 2284007; active means hit-call score of the fitted dose curve at least 0.9, where 1 is the maximum;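 on AC50: cells exposed to chemical for 90 min before the ATP read; actives lower ATP signal relative to DMSO baseline meaning reduced viability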)
Procedure, shortened: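 Cytotoxicity readout: ATP quantitation via luciferase in HepG2 cells treated 90 min with seven titrated concentrations (125 nM to 100 uM, final). Curves fitted relative to DMSO negative control, three biological replicates per concentration.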

[18] = CCTE_Harrill_HTTr_CellCount_MCF7: CCTE's Cell Proliferation Assessment for the High-Throughput Transcriptomics (HTTr) Platform, Harrill Lab (AID 2284012; active means hit-call score of the fitted dose curve at least 0.9, where 1 is the maximum;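 further: cells exposed to compound for six hours; intended direction is loss of nuclei count meaning fewer cells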)
Procedure, shortened: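 Cell count served as viability reporter: loss of Hoechst-stained nuclei, counted by high content imaging, marks decreased growth or survival. Exposure was 6 h in MCF-7 cells across eight concentrations, with DMSO as baseline.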

Measured: AC50

C=C1CC/C=C(\C)CC[C@@H]2[C@@H]1CC2(C)C
inactive: [1] | [2]

N[C@@H](CCC(=O)O)C(=O)O
inactive: [3] | [4] | [5] | [6] | [7] | [8] | [9] | [10] | [11] | [12] | [13] | [14]

COC(=O)c1ccc(C(=O)OC)cc1
inactive: [1] | [2]

CC1=CCC(=C(C)C)CC1
inactive: [1] | [2]

C#C[C@]1(O)CC[C@H]2[C@@H]3CCc4cc(O)ccc4[C@H]3CC[C@@]21C
inactive: [15] | [16] | [17] | [2] | [18]

CC(=O)c1ccc(C)cc1
active: [3] 3 nM | [4] 3 nM | [5] 3 nM
inactive: [6] | [7] | [8] | [9] | [10] | [11] | [12] | [13] | [14]

O=C(OCc1ccccc1)c1ccccc1O
inactive: [1] | [2]

CCCO[Si](OCCC)(OCCC)OCCC
inactive: [3] | [4] | [5] | [6] | [8] | [9] | [10] | [11] | [13]
active: [7] 15 µM | [12] 2.98 µM | [14] 0.0212 µM

CCCCCCOC(C)=O
inactive: [1] | [2]

c1coc(CNc2ncnc3nc[nH]c23)c1
inactive: [1] | [2]

CC(C)(CO)CO
inactive: [3] | [4] | [5] | [6] | [7] | [8] | [9] | [10] | [11] | [12] | [13] | [14]

CCCCN(CCO)CCO
active: [7] 24.1 µM | [9] 15 µM | [12] 15 µM
inactive: [3] | [4] | [5] | [6] | [8] | [10] | [11] | [13] | [14]

C=C(C)C(N)=O
inactive: [1] | [2]

CCCCOCCOCCO
inactive: [3] | [4] | [2] | [18] | [5] | [6] | [7] | [8] | [9] | [10] | [11] | [12] | [13] | [14]

CC/C(=C(\c1ccccc1)c1ccc(OCCN(C)C)cc1)c1ccccc1
active: [17] 73.5 µM | [3] 2.73 µM and 4.6 µM | [4] 2.73 µM and 4.63 µM | [18] 72.5 µM | [5] 2.79 µM and 4.2 µM | [7] 3.74 µM | [8] 15.3 µM | [10] 18.3 µM | [12] 18.3 µM and 13.2 µM | [14] 16.4 µM
inactive: [15] | [16] | [2] | [18] | [6] | [7] | [8] | [9] | [10] | [11] | [13] | [14]

C[C@]12CC[C@@H]3c4ccc(O)cc4CC[C@H]3[C@@H]1CC[C@@H]2O
inactive: [15] | [16] | [2]
active: [17] 27 µM

CC(C)CCCC(C)(C)O
inactive: [3] | [4] | [5] | [6] | [7] | [8] | [9] | [10] | [11] | [12] | [13] | [14]

CC(=O)CCc1ccc(O)cc1
inactive: [1] | [2]

OCC=Cc1ccccc1
inactive: [1] | [2]

O=C(c1ccc(OCCN2CCCCC2)cc1)c1c(-c2ccc(O)cc2)sc2cc(O)ccc12
active: [3] 14300 nM | [4] 14100 nM | [5] 11200 nM | [9] 4.05 µM | [10] 33.9 µM | [14] 32.7 µM
inactive: [1] | [2] | [18] | [6] | [7] | [8] | [11] | [12] | [13]

O=C(O)c1ccccc1O
inactive: [1] | [2] | [18]

O=C1OCc2ccccc21
inactive: [1] | [2]

c1ccc2c(c1)-c1ccc3ccc4cccc5cc-2c1c3c45
inactive: [1] | [2]

CCCO
inactive: [1] | [2]
